Our source for the growth values is PubChem BioAssay (NCI).

Molecules are shown by their SMILES. This is part of a sample that, as a whole, favours compounds with a hit. Of some 83,000 tested, about 20% had one in any assay.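 Single-concentration screen, 48 h exposure, 96-well plates. Endpoint: percent growth. Below 10 = active.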 Activity calls are given as the source filed them.

This experiment has as its system CCRF-CEM leukemia. In words: NCI-60 one-dose screen, 48 h (100 = growth as untreated, 0 = no growth, -100 = all killed). The settings on record: 10 µM unless noted. As for the experimental part: Growth inhibition of the CCRF-CEM human tumor cell line is measured as a screen for anti-cancer activity. Cells are grown in 96 well plates and exposed to the test compound for 48 hours. Compounds are tested at a single concentration, which is 10^-5 M for most compounds. The reported endpoint is percent growth (GI% or GIPRCNT), where numbers from 0 - 100% represent growth inhibition, and numbers from -100% - 0 represent cell death. For example, a value of 40 represents 60% growth inhibition. A value of 0 means no net growth occurred over the course of the experiment. A value of -40 indicates 40% of cells at the beginning of the experiment died by the end of the experiment. A value of -100 means all cells are dead at the end of the experiment.
NCI-60 Human Tumor Cell Lines Screen was performed using the standard one-dose NCI protocol, which is described in more detail at https://dtp.cancer.gov/discovery_development/nci-60/default.htm.
Compounds with GIPRCNT values below 10 were considered active. Activity score was based on GIPRCNT using the following formula: […]
Score is 0 for GIPRCNT values of 100 or above, 50 for GIPRCNT values of 0, and 100 for GIPRCNT values of -100.
In the case of `O=C(NCCCCCCNC(=O)c1c2c(nc3ccccc13)-c1cccnc1SC2)c1c2c(nc3ccccc13)-c1cccnc1SC2`, the growth is 93.6% (inactive).
In the case of `O=C(C[n+]1ccnc2ccccc21)c1ccc(O)c(O)c1`, the growth is 4.57% (active).
For the molecule `CN1C(=O)N(C)C2C1NN=c1s/c(=C\c3ccccn3)c(=O)n12` (stereo not given), the growth is 101% (inactive).
`Nc1cc(F)ccc1NC(=O)c1ccc(NC(=O)C/C=C/c2cccnc2)cn1`: the growth is 15.1% (inactive).
With `Nc1nc(N)c2c(n1)NC(c1ccc(Cl)cc1)CC(c1ccc(Nc3nc(NCCO)nc(Nc4ccc(Cl)cc4)n3)cc1)=N2` (stereo not given) the figure was 4.85% (active).
With `C=C(C)C(=O)O[C@H]1C[C@@]2(C)OC(=CC2=O)/C(C)=C\[C@H]2OC(=O)C(=C)[C@H]12`, the growth was -31.8% (active).
Take `O=c1cc(-c2ccccc2)nc2sc(-c3c[nH]c4ccc(F)cc34)nn12`: the growth was 88.4% (inactive).
For `O=C(COc1ccc(C2SCC(=O)N2c2ccccc2)cc1)c1ccccc1` (stereo not given), the growth was 98.9% (inactive).
With `O=c1[nH]c(CNc2ccc(NCc3c(-c4ccccc4)no[n+]3[O-])cc2)nc2c1cnn2-c1ccccc1`, the growth was 57.9% (inactive).
Turning to `CC(C)=CCc1c2c(c(O)c3c1O[C@]14C(=C[C@@H]5C[C@H]1C(C)(C)O[C@@]4(C/C=C(/C)C(=O)O)C5=O)C3=O)CC(O)C(C)(C)O2` (stereo not given in full), the growth was 5.72% (active).
With `CC1=C2C(=C[C@@](C)(COS(N)(=O)=O)[C@@H]2O)C(=O)[C@](C)(O)C12CC2` the figure was 98.2% (inactive); with `CN(C)C(=O)c1ccccc1-n1cnc2ccccc2c1=O`, 97.4% (inactive); with `C#C[C@]1(O)CC[C@H]2[C@@H]3CC=C4c5sc(Nc6cc(OC)ccc6OC)nc5CC[C@]4(C)[C@H]3CC[C@@]21C`, 13.9% (inactive).
Turning to `CCNCc1c(-c2cccc(OC(F)(F)F)c2)[nH]c2ccc(N3CCCC3)cc2c1=O`, the growth was 7.62% (active).
Consider `O=C(CCCCCCN1CC(=O)N2[C@@H](c3ccc(Cl)c(F)c3)c3[nH]c4ccccc4c3C[C@H]2C1=O)NO`, for which the growth was 41.2% (inactive).
With `CC(=O)C1=NN(c2ccc(Cl)cc2)C(=O)CN1C` the figure was 104% (inactive).
`COc1ccc(NC(=O)[C@H](C)N)cc1C(=O)Nc1cccc(-c2cc(=O)c3c(OC)c(OC)c(OC)cc3o2)c1`: the growth is 52.9% (inactive).
In the case of `O=C(Cn1cc(CN2C(=O)c3ccc([N+](=O)[O-])cc3C2=O)nn1)Nc1ccccc1Br`, the growth is 95.1% (inactive).
The result for `Cc1csc(Nc2cccc(Nc3nc(C)cs3)c2)n1` reads 89% (inactive).
Turning to `O=[N+]([O-])c1ccc(-c2nnc(SCc3ccc(O)c4ncccc34)o2)cc1`, the growth is 19.2% (inactive).
Regarding `Oc1ccc(-c2nnc(SCc3ccc(O)c4ncccc34)n2-c2ccccc2)cc1`, the growth is 6.99% (active).
As for `C(=C(\C1=NCCN1)n1cnc2ccccc21)/c1cccc2ccccc12`, the growth was 91.1% (inactive).
On to `O=C(Nc1cccc(Cl)c1)Nc1nc2ccc(-c3cccc4ccccc34)cc2s1`, for which the growth was 40.4% (inactive).
For the molecule `Cc1occc1-c1nc2s/c(=C\c3cn(-c4ccccc4)nc3-c3ccccc3)c(=O)n2n1`, the growth is 90.9% (inactive).
The result for `NS(=O)(=O)c1ccc(Nc2nc(N/N=C/c3ccc(C(F)(F)F)cc3)nc(Nc3ccccc3)n2)cc1` reads 12% (inactive); that for `O=C(NCCCNc1cc(-c2cn(-c3ccccc3)nc2-c2cccc(O)c2)ccn1)Nc1ccc(F)cc1`, 11% (inactive).
As to `CC(c1ccccc1)N1C(=O)/C(=C/c2csc(C#N)n2)SC1=S` (stereo not given), the growth was 10.5% (inactive).
Consider `CS(=O)c1nccc(-c2c(-c3ccc(F)c(OCCc4ccccc4)c3)nc3sccn23)n1` (stereo not given), for which the growth is 49.8% (inactive).
Regarding `COc1ccc(CCN2C(=O)/C(=C/c3nc(CO)cs3)SC2=S)cc1`, the growth was 67.6% (inactive).
Turning to `CN1CCN(Cc2ccc(NC(=O)c3cncc(C#Cc4cnc5ccc(O[C@H]6CCOC6)nn45)c3)cc2C(F)(F)F)CC1`, the growth is 2.84% (active).
For the molecule `COc1ccc2c(c1)c(-c1nnc(N)nc1-c1cn(C)c3ccccc13)cn2C`, the growth is 93.9% (inactive).
On to `O=C(CN1CCN(c2cc(=O)n(-c3ccccc3)c3ccccc23)CC1)Nc1ccc([N+](=O)[O-])cc1`, for which the growth was 98% (inactive).
For `C#C[C@]1(O)CC[C@H]2[C@@H]3CC=C4c5sc(Nc6nc(C)cc(OC)n6)nc5CC[C@]4(C)[C@H]3CC[C@@]21C`, the growth was 12.7% (inactive).
As for `COc1cc(/C=N/n2cnc3oc(-c4ccccc4)cc3c2=N)cc(CN2CCN(C)CC2)c1O`, the growth was 66.9% (inactive).
As for `COc1ccc(Cn2cc3c(c2-c2cc(OC)c(OC)c(OC)c2)CCCc2cnoc2-3)cc1`, the growth was 15.8% (inactive).
As to `NC(N)=NS(=O)(=O)c1ccc(N=NC2C(=O)NN(c3ccccc3)C2=O)cc1` (stereo not given), the growth is 116% (inactive).
The result for `O=C1[C@H]2Cc3c([nH]c4ccccc34)[C@@H](c3ccc(Cl)cc3)N2C(=O)CN1C1CCN(Cc2c(Cl)cccc2Cl)CC1` reads 65.8% (inactive); that for `COc1ccc(-c2cc(-c3cccc4ccccc34)n3c(n2)nc2ccccc23)cc1OC`, 3.68% (active); that for `CCOC(=O)C1=C(C)N=C2Sc3ccccc3N2C1c1ccccc1` (stereo not given), 86.2% (inactive).
`COc1cc2cc(Oc3ccc(NC(=O)Nc4cc(C(F)(F)F)cc(C(F)(F)F)c4)cc3)c(C)nc2cc1OCCN(C)C`: the growth was 110% (inactive).
